HMGR II inh – E. faecalis class II HMG-CoA reductase inhibition | purified E. faecalis HMGR, NADPH absorbance 340 nm kinetic | inhibition, % at 10 µM | 0.41% of 190,000 active;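 active = inhibition above a set limit, the median over all tested compounds plus 3 SD, cut at about 9.5% in these data; inconclusive = no clear call, values can overlap the other calls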;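 note: enzyme runs in reverse so mevalonate oxidation gives rising NADPH absorbance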
PABP FP inh – blocks human PABP binding to poly(A) RNA. fluorescence polarization. 1% of 290,000 active. calls only at 35 µM;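 note: calls also rest on retests at 20 µM and on dose response follow-up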
eIF4H FP inh – inhibitors of RNA binding by human eIF4H. eIF4H fluorescence polarization binding assay. AID 2012. inhibition, % at 35 µM. Q15056. 0.94% of 290,000 active;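 note: calls also rest on retests at 20 µM and on dose response follow-up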
MLLE-PAM2 inh – blocks PAM2 peptide binding to the PABP1 MLLE domain. P11940. GST-MLLE / FITC-PAM2 fluorescence polarization. inhibition, % at 20 µM. 0.36% of 360,000 active. AID 588489; in the data active = inhibition above about 35%, passing the limit was not always enough
PHOSPHO1 block – inhibitors of human PHOSPHO1 phosphatase; inhibition, % at 13.3 µM; Q8TCT1; 1.1% of 290,000 active; AID 1565; recombinant PHOSPHO1, absorbance phosphatase assay; in the data active = inhibition above about 60%
Hits are given with their value; n = inactive; u = inconclusive; x = no result shown; + = active, no number; ! = not confirmed by another sample. Compounds with a hit are over-represented: about 2.4% of the library has one in this group of screens. Unless noted, the rule behind the calls is not given here.

SMILES	HMGR II inh	PABP FP inh	eIF4H FP inh	MLLE-PAM2 inh	PHOSPHO1 block
Cc1ccc(Nc2nnc(SCC(=O)NCCN3C(=O)CSC3=O)s2)cc1C	n	+	n	n	n
FC(F)(F)c1ccc(Cl)c(-n2c(-c3cc(-c4ccco4)[nH]n3)n[nH]c2=S)c1	x	+	u	n	n
CC(=O)N1CCN(Cc2nc3cc(NC(=O)COc4cccc(C)c4)ccc3n2C)CC1	x	n	n	n	n
C[C@@H]1CN([C@H](C)CO)C(=O)CCCn2cc(nn2)CO[C@H]1CN(C)C(=O)Nc1cccc(C(F)(F)F)c1	x	x	x	n	x
CN1Cc2c(N)cccc2C(c2ccccc2)C1 (stereo not given)	n	n	u	80!	n
CC1=C(C(=O)O)N2C(=O)C(NC(=O)c3ccc(F)cc3)C2SC1 (stereo not given)	x	x	x	42.8	x
Cc1ccc(NC(=O)COC(=O)c2c(-c3ccccc3)noc2C)c(C)c1	x	x	x	n	x
COc1cc(C=C(c2nc3ccccc3s2)c2nc3ccccc3s2)cc(OC)c1O	n	+	52	n	n
COc1ccc(/C=C2\Oc3cc(OCC(=O)N4CCC[C@H]4CO)ccc3C2=O)c(OC)c1	x	+	n	n	n
O=c1[nH]ncc2c3ccccc3n(Cc3cccc(Cl)c3)c12	16	n	u	n	n
Oc1ccc(-c2cn3c(n2)SCC3)cc1O	n	n	n	n	80
CCC(C)c1ccccc1N1CC(C(=O)N(C)CC(=O)Nc2cccc(F)c2)CC1=O (stereo not given)	x	x	x	n	x
O=C(NCC1CCCN(C(=O)c2cscn2)C1)c1ccccc1Cl (stereo not given)	10	n	n	n	n
O=C(O)c1ccc(COc2ccccc2/C=C2\NC(=O)N(Cc3ccc(F)cc3)C2=O)cc1	11	n	n	n	n
CS(=O)(=O)N1CCN(c2ccc([N+](=O)[O-])c(NCc3ccc(Cl)cc3)c2)CC1	n	+	+	n	n
Cc1nc(NC(=S)NC(=O)c2ccco2)sc1C(=O)N(C)C	x	n	n	41	n
CSCCC(NC(=O)c1ccccc1)C(=O)N1CCN(C(c2ccccc2)c2ccccc2)CC1 (stereo not given)	x	n	n	n	n
Cc1nc(NC(=O)CCN2C(=O)C3CC=CCC3C2=O)sc1C (stereo not given)	x	n	n	n	61.0
CC(=O)Oc1ccccc1Cn1c(C)c(C(=O)NCCC#N)sc1=O	x	x	x	n	x
O=C(CCNC(=O)Cn1ccc2ccccc2c1=O)NCC1CCCC1c1ccccc1 (stereo not given)	n	n	n	n	n
O=S(=O)(O)Sc1ccccc1	x	x	x	n	x
CNC(=O)C(=O)NCC1OCCN1S(=O)(=O)c1ccc(C)cc1 (stereo not given)	x	n	n	n	n
Cc1ccccc1NC(=O)NC1(C(=O)NCc2ccco2)CCCCC1	x	n	n	n	n
O=P(O)(c1ccccc1)c1ccccc1O	n	n	n	n	n
C/C(=N/NC(=O)CNC(=O)c1cccnc1)c1ccc(Cl)c(Cl)c1	x	n	n	n	n
SMILES	HMGR II inh	PABP FP inh	eIF4H FP inh	MLLE-PAM2 inh	PHOSPHO1 block
CC(=O)c1c(N2CCN(C)CC2)nc(=S)n(Cc2ccccc2)c1C	n	n	n	n	n
CCOc1cc(C(=S)N2CCCC2)ccc1OC	x	n	n	n	n
Cc1ccc(C)n1-c1cccc(C(=O)O)c1	n	+	91	x	79
Cc1ccc(C(=O)CCc2ccc(N)cc2)cc1	x	n	n	n	n
Cc1ccccc1NC(=O)NC1(C(=O)N2CCC(C(N)=O)CC2)CCCCC1	x	n	n	n	n
O=C(COc1ccc(Cl)cc1Cl)Nn1c(=S)[nH]c2ncccc2c1=O	n	n	n	46	n
Nc1nnnn1/N=C/c1cc(Cl)cc(Cl)c1O	x	u	u	n	n
CC(C)CC[n+]1ccccc1/C=C/c1ccc(N(C)C)cc1	x	+	u	n	n
Cc1cc(OCC(=O)OCC(=O)N2CCc3ccccc3C2)ccc1Cl	x	x	x	n	x
CCCCCCOc1ccc(N2C(=O)CC(SC(=NCC)NCC)C2=O)cc1 (stereo not given)	n	n	n	n	n
COC(=O)C1=C(C)NC(=O)/C1=C\c1cc(C)n(-c2cccc(C)c2)c1C	n	+	n	n	n
CC(c1ccco1)N(C(=O)c1cccc(Br)c1)c1ccccn1 (stereo not given)	x	n	n	n	n
CCN(CC(=O)Nc1ccc(OC)cc1)C(=O)c1ccc2c(=O)n3c(nc2c1)CCC3	x	x	x	n	x
O=C(NCc1ccc2c(c1)OCO2)C1CCCN1C(=O)Nc1ccc(Cl)cc1 (stereo not given)	x	n	n	n	n
S=c1c2c(nc3nc[nH]n13)CCC2	x	n	n	n	93

Bioassay records (PubChem)
